Sa ugtP lethal – compounds lethal to S. aureus RN4220 ugtP deletion mutant | 330,000 compounds, 0.54% hits | OD600 growth, 16 h | growth inhibition, % (test concentration not listed); in the data active = growth inhibition above about 68%;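 also: plate controls were untreated wells for no effect and antibiotic for full effect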
RN4220 kill – kills Staphylococcus aureus RN4220 | S. aureus RN4220 growth, OD600, 16 h | inhibition, % (no concentration beside the values) | 330,000 compounds, 0.33% hits | AID 1259311; in the data active = inhibition above about 85%;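 also: plate controls were untreated cells for no effect and reference antibiotic for full effect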
PfHsp40 rescue – rescue of PfHsp40-mediated yeast toxicity | S. cerevisiae expressing PfHsp40, growth rescue, ATP luminescence | growth rescue, % at 12.5 µM | 340,000 compounds, 0.68% hits | AID 504582; in the data active = growth rescue above about 28%, passing the limit was not always enough; inconclusive = no clear call, values can overlap the other calls;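 also: yeast W303a lacking pdr1 and pdr3 grown in galactose medium; growth measured after three days at 30 °C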
PrP UTR inh – suppresses PrP 5' UTR mRNA reporter expression. cell-based PrP 5' UTR mRNA reporter, plate reader. inhibition, % (test concentration not listed). 340,000 compounds, 0.35% hits. AID 488862; in the data active = inhibition above about 52%; also: 0 = median of the neutral control wells
TcdB GH inh – inhibitors of Clostridioides difficile toxin B glycohydrolase; inhibition, % at 9.99 µM; AID 652162; 350,000 compounds, 0.24% hits; TcdB glycohydrolase enzymatic assay, plate reader; P18177; in the data active = inhibition above about 10%
The depositor's hits bear a star; ? = inconclusive; . = not tested or not shown. Most compounds without a hit are left out; they make up all but 1.2% or so of the library.

SMILES	Sa ugtP lethal	RN4220 kill	PfHsp40 rescue	PrP UTR inh	TcdB GH inh
CCOc1cc(C=NNC(=O)C(=O)NCc2ccc3c(c2)OCO3)ccc1OCC(=O)N1CCOCC1	4	3	.	.	.
COc1ccc(CNC(=O)C[C@H]2C[C@H]3c4cc(NC(=O)NC5CCCC5)ccc4O[C@H]3[C@@H](CO)O2)cc1	.	.	.	.	1
CCn1c(=O)c(C(=O)NNC(=O)c2cccc(Cl)c2)c(O)c2ccccc21	100*	100*	2	6	1
CCOC(=O)c1sc(N)nc1-c1ccccc1	12	4	94*	-5	3
C[C@H](CO)N1C[C@H](C)[C@@H](CN(C)Cc2ccc(C(F)(F)F)cc2)Oc2c(NC(=O)Nc3ccccc3)cccc2C1=O	.	.	.	.	0
CC(C)NC(=O)N1[C@@H](C#N)[C@H](c2ccc(C#CC3CC3)cc2)[C@@H]1CO	.	.	.	.	0
O=C(N[C@@H]1CC[C@@H](CCn2cc(-c3ccccn3)nn2)O[C@@H]1CO)c1ccncc1	.	.	.	.	1
CC(=O)Oc1c(/C=C(\C#N)C(N)=O)[nH]c2ccccc12	87*	96*	0	-24	-2
CC(C)[C@H](CN1CCC[C@H]1CN1C(N)=NC[C@@H]1Cc1ccccc1)N1C[C@@H](Cc2ccccc2)N(CCc2ccc(Cl)c(Cl)c2)C1=N	.	.	35*	3	.
O=C1NC(=O)C(=Cc2ccc(Cl)c(Cl)c2)S1	65	76	5	0	1
CCOn1c(=O)c(-c2cccc3ccccc23)[n+]([O-])c2ccccc21	5	6	0	-8	2
COCC(=O)Nc1ccc2c(c1)C(=O)N(C)[C@H]1CC[C@H](CC(=O)NCc3ccccc3F)O[C@H]1CO2	.	.	.	.	-3
CCCCCCCCCCCCCCCCn1cc[n+](CC(C)=O)c1	101*	100*	-1	-3	.
CCCCn1c(N)c(N(CC)C(=O)c2cccs2)c(=O)[nH]c1=O	-1	3	-2	8	11*
N#C/C(=N\Nc1ccc(Cl)cc1)C(=O)c1ccccc1	.	.	2	-21	.
Oc1c(CN2CCc3ccccc3C2)cc(Cl)c2cccnc12	-3	4	282*	22	.
O=c1c2ccccc2nc(COc2ccccc2)n1N=Cc1ccc(O)c(O)c1	-22	8	.	.	.
O=C(NCC1CC1(Cl)Cl)Nc1ccc(Cl)c(Cl)c1 (stereo not drawn)	51	57	304*	-38	1
O=C(C[C@@H]1C=C[C@@H](NC(=O)C2CC2)[C@H](CO)O1)NCC1CC1	.	.	.	.	-1
Cc1cc(C)cc(NC(=O)COC(=O)CCCNC(=O)c2ccc(Cl)cc2)c1	99*	-4	0	-14	-1
O=C(NN=Cc1cc(Br)c(O)c(Br)c1)c1ccccc1NS(=O)(=O)c1cccs1	13	32	1	-23	14*
CN(C)c1ccc2c(c1)[C@H]1C[C@@H](CC(=O)NCc3cccc(F)c3)O[C@@H](CO)[C@H]1O2	.	.	.	.	-34
O=C(C1CCN(C2CC(=O)N(c3cccc(Cl)c3)C2=O)CC1)N1CCCC1 (stereo not drawn)	.	.	468*	-14	.
CCn1cc(C(=O)O)c(=O)c2cc(F)c(N3CCN(C(=S)NC(=O)c4ccc(OC)cc4)CC3)cc21	99*	99*	0	-10	0
COc1ccc(CCCC(=O)NCCc2ccccc2)c(C)c1	5	5	40*	-21	0
SMILES	Sa ugtP lethal	RN4220 kill	PfHsp40 rescue	PrP UTR inh	TcdB GH inh
O=C(NNC1=C(C(=O)C(F)(F)F)CCC1)c1ccc(Cl)cc1	100*	101*	3	-19	.
CC(C)c1cc(CN2CCN(Cc3ccc(F)c(F)c3)C(CCO)C2)[nH]n1 (stereo not drawn)	-2	-1	3	-19	10*
Cc1ccc(C(=O)O/N=C(\N)c2ccc(Br)cc2)cc1C	-3	2	-1	-50	.
Cc1cc(C)nc(NS(=O)(=O)c2ccc(NC(=S)NC(=O)CC(C)C)cc2)n1	84*	4	-1	-16	.
Cc1ccc(NC(=S)NC(=O)C2CCCCC2)c(Br)c1	87*	-1	7	-62	-2
O=S(=O)(c1cccc(C(F)(F)F)c1)N1CCC(CO)(CCCc2ccccc2)CC1	-20	8	55*	-29	0
Cc1ccc(N/N=C/c2c(O)n(-c3ccccc3)c(=O)[nH]c2=O)cc1	-4	2	2	-20	14*
CCOc1ccc(OCc2cccc(C(=O)N3CCCCCC3)c2)cc1	4	4	0	20	0
Cc1ccc(S(=O)(=O)NCC[C@@H]2CC[C@H](NC(=O)c3cccnc3)[C@@H](CO)O2)cc1	.	.	.	.	0
CCCCCn1c2c(c(=N)c3ccccc31)CCC2	5	3	-1	-22	2
Cc1ccc(Nc2cc(C)nn2-c2nc(C)cc(=O)[nH]2)cc1	99*	98*	13	29	.
CCN(CC)CCCNC(=O)c1cc(-c2ccccc2)c(N2CCCCC2)s1	88*	4	1	.	2
CC(=O)n1cc(N(C(=O)CCl)c2ccc(Cl)cc2)c2ccccc21	95*	58	.	.	.
CC(C)NC(=O)N(C)C[C@@H]1Oc2ncc(C#Cc3ccc(F)cc3)cc2C(=O)N([C@@H](C)CO)C[C@@H]1C	.	.	.	.	0
CN(C)C(=O)c1ccc(-c2ccc([C@@H]3[C@H](C#N)N[C@H]3CO)cc2)cc1	.	.	.	.	0
Clc1ccc(Cn2ncc3c(N4CCCCC4)ncnc32)cc1	12	-6	4	-7	.
O=c1[nH]c(-c2ccccc2)cs1	6	3	0	-14	0
O=C(Nc1ccccc1Cl)ON=C1c2ccccc2-c2ccccc21	95*	-4	88*	-30	.
CO[C@H]1CN(C)C(=O)c2cc(NC(C)=O)ccc2OC[C@@H](C)N(Cc2ccc(F)cc2)C[C@H]1C	.	.	.	.	0
CC(CCC1=C(C)CCCC1(C)C)=NNC(N)=S	2	4	.	.	.
O=C(O)c1ccccc1NS(=O)(=O)c1cccc(-n2sc3ccccc3c2=O)c1	-5	17	407*	-15	-1
c1ccc(-c2c(-c3ccccc3)n(Cc3ccco3)c3ncnc(NCCCn4ccnc4)c23)cc1	30	18	148*	6	.
COc1cnc(-c2ccccn2)nc1N(C)c1ccccc1	.	.	183*	-3	2
Cc1ccc(NC(=O)C[C@H]2CC[C@H]3[C@@H](COc4ccc(NC(=O)C(C)C)cc4C(=O)N3C)O2)cc1	.	.	.	.	0
Cc1cccc(Cn2cc(C=O)c3ccccc32)c1	3	4	3	19	1
S=C(NCCCCNC(=S)NCc1ccccc1)NCc1ccccc1	10	-3	0	-13	-1
CCCNC(=O)Nc1ccc2c(c1)C(=O)N(C)C[C@@H](OC)[C@@H](C)CN[C@@H](C)CO2	.	.	.	.	0
O=C(O)/C(=C\c1ccc(-c2ccc(F)cc2)o1)c1ccccc1	10	6	37*	-7	0
CN1CCN(c2nc(-c3ccccc3)cc(C(F)(F)F)n2)CC1	28	5	0	-6	.
N#CC(c1ccc(Cl)cc1)c1nc2ccccc2nc1C(F)(F)F (stereo not drawn)	-14	0	53*	-35	.

High-throughput results deposited in PubChem by several laboratories.
